Hits are enriched below; roughly 9% of the tested compounds scored in any of these assays.
IMPase Li cell = IMPase inhibition in cells with lithium potentiation | CHO-M1 cells, IP1 TR-FRET (IP-One), carbachol + lithium | 0.35% of 210,000 active | Potency, µM (series often up to 59.4 µM), for the others: at the highest dose activity, negative = IMPase inhibition, actives largely listed as inhibitors;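 also: IP1 builds up when IMPase is blocked and the TR-FRET signal falls; plate controls were basal vehicle for no effect and high inhibitor control for full effect; nearly all actives have a fitted effect of over 50% in size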
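Steps: plate 2000 CHO-M1 cells per well and culture 16–30 h; add compound and lithium; incubate 30 min, 37C; add d2-IP1 tracer and Eu cryptate anti-IP1 antibody in lysis buffer; read after 10 min at room temperature.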
Luc counter = blocks Kinase-Glo luciferase, a counter-screen artifact; Q27757; Kinase-Glo luciferase, ATP luminescence, 8 min; Potency, µM (top dose mostly 38.3 µM), for the others: top-dose activity change, negative = inhibition, hits mostly inhibitors; 0.28% of 200,000 active; also: nearly all actives have a fitted effect of over 60% in size
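Recombinant Kinase-Glo luciferase, 10 uM ATP (linear range), luciferin; imidazole pH 7.2 / KCl / MgCl2 / Tween / BSA buffer; 8 min RT; luminescence.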
HPGD inh = HPGD (human) dehydrogenase inhibition | purified HPGD, NADH fluorescence kinetic, PGE2 substrate | Potency, µM, for inactives: top-dose activity change, negative = inhibition, most hits filed as inhibitors | 4.3% of 150,000 active | P15428; active = well fitted inhibition curve with a large enough effect, not every such curve was filed as active; inconclusive = small, poorly fitted or top-dose-only effect, or another doubt; inactive = no such curve, though single readings can be large or run the other way
Target sequence (P15428 whole entry, looked up): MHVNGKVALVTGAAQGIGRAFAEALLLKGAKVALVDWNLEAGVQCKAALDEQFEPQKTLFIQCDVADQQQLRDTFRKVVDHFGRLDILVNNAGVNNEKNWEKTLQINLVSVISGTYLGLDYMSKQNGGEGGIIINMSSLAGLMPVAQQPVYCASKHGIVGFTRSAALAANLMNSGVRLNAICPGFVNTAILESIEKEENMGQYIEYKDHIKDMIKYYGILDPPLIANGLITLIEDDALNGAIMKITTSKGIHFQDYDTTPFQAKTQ
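20 nM HPGD preincubated 15 min at room temperature with compound in 50 mM Tris-HCl pH 8, 0.01% Tween 20. Started with 1 mM NAD+ and 30 uM prostaglandin E2; NADH fluorescence (360/450 nm) read 5 times over 30-s intervals, last minus first.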
ALDH1A1 inh = blocks purified human ALDH1A1 activity; P00352; Purified ALDH1A1, NADH fluorescence, propionaldehyde substrate; Potency, µM (titrated, usually from 75.3 µM), inactives show at the top dose activity, negative = inhibition, most hits filed as inhibitors; 7.3% of 220,000 active; AID 1030; active = well fitted inhibition curve with a large enough effect, not every such curve was filed as active; inconclusive = small, poorly fitted or top-dose-only effect, or another doubt; inactive = no such curve, though single readings can be large or run the other way;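 also: plate controls were no enzyme wells and a reference inhibitor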
Lamin A splicing = modulators of lamin A splicing; 0.01% of 200,000 active; HeLa LMNA splicing GFP/RFP minigene ratio, 48 h; Potency, µM (highest dose often 46.1 µM), for the others: at the top dose ratio change, negative = inhibition, most hits filed as inhibitors; active = well fitted inhibition curve with a large enough effect in the signal ratio, with a control signal flat, not every such curve was filed as active; inconclusive = small, poorly fitted or top-dose-only effect, or effect the other way, or a change in a side signal; the % refers to the signal ratio
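S3 HeLa stable clones carrying a lamin A-EGFP splicing minigene plus DsRed2 were seeded at 600 cells/well in Opti-MEM with 2% FBS, pin-dosed and incubated 48 h at 37°C. Acumen cytometry (488 nm) gave the GFP/RFP total-intensity ratio.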
Numbers without * were called inactive; u = inconclusive; x = no result given; [ ] = remark or other dose. Unless noted, calls follow the shape of the dose curve; as a rule, active = well fitted curve in the direction sought with a large enough effect; inconclusive = small, poorly fitted or top-dose-only effect, or another doubt; inactive = no such curve, though single readings can be large; an effect the other way counts as inactive or inconclusive. Unless noted, % is scaled to controls: 0 for no effect and ±100 for the full control effect; potency is read from the fitted curve at half-maximal effect.

SMILES	IMPase Li cell	Luc counter	HPGD inh	ALDH1A1 inh	Lamin A splicing
CCCn1c(C)nc2c(NCc3ccccc3)nc(C)nc21	-4%	-7%	-11%	-5%	x
O=C(NCc1ccco1)c1ccc2c(=O)n(CC3CCCO3)c(=S)[nH]c2c1 (centres undefined)	3%	0%	-13%	3.2µM*	0%
O=C(CCCOc1ccccc1)NCC1CCCO1 (centres undefined)	-7%[38.3 µM]	-7%	13µM*	-3%	13%
O=C1CC2(CCCC2)CC(=O)N1CCNC[C@H]1COc2ccccc2O1	2%	1%	-1%	u	x
CC(=O)Nc1cccc(-c2nnc(SCC(=O)n3c4c(c5ccccc53)CCCC4)n2C)c1	23%[38.3 µM]	-5%	-12%	22µM*	4%
COc1cc(C(C)=O)ccc1OCC(O)CN1CCN(S(=O)(=O)c2ccccc2)CC1 (centres undefined)	-4%[38.3 µM]	6%	-9%	28µM*	3%
CCN1CCCc2cc(CN(CCN3CCOCC3)C(=S)Nc3ccc(OC)c(Cl)c3)ccc21	4%	3%	x	18µM*	x
CO[C@H]1COC(=O)CCC[C@H](C)[C@@H](OC)COC(=O)C/C=C\[C@@H]1C	x	x	x	12%[13.5 µM]	x
O=C(Nc1ccc(N2C(=O)C3CCCCC3C2=O)cc1Cl)c1cccs1 (centres undefined)	-11%	6%	x	5%	14%[46 µM]
Cc1nn(CCc2nn[nH]n2)c2nc(-c3ccccc3)cc(C(F)(F)F)c12	-2%	1%	x	u	-2%[46 µM]
COc1ccc(/C=N/NC(=O)c2cccnc2)cc1CSc1nc2ccccc2s1	19%	4%	-21%	u	u
CC(=O)Nc1cccc(NS(=O)(=O)Cc2ccc(Cl)cc2)c1	1%[38.3 µM]	-2%	-13%	28µM*	8%
CCCCn1c(CCC(=O)O)nc2cc(S(=O)(=O)N(C)C)ccc21	-5%	1%	x	2%	x
Cc1ccc(NCCC(=O)c2cccc([N+](=O)[O-])c2)cc1	16%[38.3 µM]	2%	-10%	0.32µM*	-16%
Cc1ccccc1-c1ccc2ncnc(NCc3cccs3)c2c1	20%	x	x	u	u
CCNc1ncc2nc(-c3ccc(F)cc3)c(=O)n(CCC#N)c2n1	10µM*	-4%	u	u	x
CCOC(=O)CSc1nnnn1-c1cccc2ccccc12	8%	0%	25µM*	1.8µM*	-2%
COc1cc(C(=O)NCC(=O)N/N=C/c2ccc(OC(=O)c3ccco3)cc2)cc(OC)c1OC	7%	2%	x	7%	x
C/C=C/c1ccc(OCCCN2C(=O)NC(C)(C)C2=O)c(OC)c1	3%[38.3 µM]	0%	-13%	14µM*	8%
COc1ccc(CNC(=O)c2cnn(-c3ccc(C)cc3)c2C2CCN(C(=O)OC(C)(C)C)CC2)cc1	x	x	x	x	-15%[46 µM]
Cc1ccc(NC(=O)COC(=O)CCC(=O)c2ccc(C(C)(C)C)cc2)c([N+](=O)[O-])c1	12%	0%	-21%	0.5µM*	10%
CC1=C(C(=O)Nc2cccc(C(F)(F)F)c2)C2(CCCCCC2)OC1=O	x	x	x	x	-2%[46 µM]
CCCC(C)NC(=O)c1ccc(F)cc1 (centres undefined)	15%[38.3 µM]	-5%	u	40µM*	-5%
CCN(CC(=O)Nc1ccc(OC)cc1)C(=O)c1ccc([N+](=O)[O-])cc1	-3%	x	x	4%	x
COc1cccc(C2=NOC(C(=O)Nc3cccc(C(C)=O)c3)C2)c1 (centres undefined)	0%[38.3 µM]	-4%	-22%	4µM*	22%
SMILES	IMPase Li cell	Luc counter	HPGD inh	ALDH1A1 inh	Lamin A splicing
Cc1cccc(C)c1OCc1nc2ccccc2c(=O)n1/N=C/c1ccc(OCC(=O)O)cc1	-2%	0%	-21%	14µM*	11%
N=c1ccn2c(n1)O[C@H]1[C@@H](OP(=O)(O)O)[C@H](CO)O[C@H]12	-6%	-2%[7.66 µM]	1%	12%[13.5 µM]	x
COc1ccc(C(=O)CSc2nnc(CNc3ccc(C)cc3C)n2Cc2ccco2)cc1	17%[38.3 µM]	0%	u	7.1µM*	u
O=C(COc1ccccc1)NC(=S)Nc1ccc2c3c(cccc13)CC2	u	15%	-7%	u	1%
CC(NC(=O)/C(=C\c1ccco1)NC(=O)c1ccccc1Br)C(=O)O (centres undefined)	-7%	x	x	1%	x
COc1ccc(NC(=O)c2cccc([N+](=O)[O-])c2)cc1	4%	u	x	u	x
CCOc1ccc(S(=O)(=O)N/N=C(\C)Cc2ccc(OC)cc2)cc1	1%	2%	x	2.8µM*	-19%[46 µM]
Cc1ccc2c(C(=O)CN3CCCCC3CCO)c(C)[nH]c2c1 (centres undefined)	-3%[38.3 µM]	-2%	-8%	u	1%
Nc1cc(=O)[nH]c(SCc2nnc(-c3ccccc3)o2)n1	6%[38.3 µM]	0%	-9%	6%	7%
Cc1cc(C)cc(NC(=S)N2CCN(c3ncccn3)CC2)c1	x	x	x	-4%	-8%
Cc1cccc(NC(=O)NCc2ccc3c(c2)cc(C)n3C)c1	u	-1%	-17%	-9%	-4%
